In PubChem BioAssay (NCI):
Compounds without any hit were thinned out: in the full panel of roughly 79,000, 15% have a hit. Activity calls are given as the source filed them. No stated cut-off is given here; in the data, active means growth inhibition above about 70%; inactive means the rest.

Assay: NCI Yeast Anticancer Drug Screen. Data for the rad50EPP+ strain (AID 151);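 further: 0% = growth of vehicle-treated control cultures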
Settings: S. cerevisiae rad50 mutant strain, at 1.2 µM, stronger effect = higher value
In short: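 In this screen, rad50EPP+ yeast were exposed to compounds. Growth inhibition was scored against vehicle-treated controls.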

SMILES | growth inhibition
O=C1/C(=C/c2ccccc2)CCCC1CN1CCCCC1 (configuration not stated) | -2% (inactive)
C#CCN(Cc1ccc2nc(N)[nH]c(=O)c2c1)c1ccc(C(=O)NC(CCC(=O)O)C(=O)O)cc1 (configuration not stated) | 27% (inactive)
CCOC1(c2cccc([N+](=O)[O-])c2)c2ccccc2Oc2ccccc21 | 3% (inactive)
O=C(O)CNC(=S)Nc1ccccc1 | -86% (inactive)
N/C(=N/N=C/c1cc(Br)cc(Br)c1O)NO | -27% (inactive)
C[Si](C)(C)/C=C/CCNC(C#N)c1ccccc1 (configuration not stated) | -28% (inactive)
CCCCCCCCCCCCCCCCOP(=O)(O)OCC(N)C(=O)O (configuration not stated) | -17% (inactive)
CC1=C(C(=O)NCc2ccccc2)C(c2ccccc2)C(C(=O)NCc2ccccc2)=C(C)N1 | -3% (inactive)
O=[N+]([O-])c1cc(S(=O)(=O)Nc2ccccc2)ccc1Nc1ccccc1 | 2% (inactive)
COc1cc2ccnc(-c3c4ccccc4c(N)c4c(OC)c(OC)ccc34)c2cc1OC | 0% (inactive)
CCOC(=O)C(Br)C(Br)c1ccccc1Cl (configuration not stated) | 24% (inactive)
CCOC(=O)C1=C(C)NC(C)=C(C(=O)OCCNC(=O)c2ccc(N=[N+]=[N-])cc2)C1c1ccccc1C(F)(F)F (configuration not stated) | -1% (inactive)
Cc1cc(C)c(NC(=S)NC(=O)c2ccccc2)cc1C | -44% (inactive)
CNCCCNc1c2ccccc2nc2cccc([N+](=O)[O-])c12 | 43% (inactive)
COc1c(O)c(C=O)c(Br)c(C=O)c1O | 24% (inactive)
Cc1c(C)c(C)c(CSC(=N)N)c(C)c1C | -55% (inactive)
O=C(CSC(=S)N1CCCCC1)Nc1nc2c(s1)CCCC2 | 21% (inactive)
